Results published in PubChem BioAssay AID1159580 (chemical genetic matrix, 2015).
Hit rate of the full screen: of about 5,500 compounds, about 2,000 (36%) were called active. Another 18% or so got no clear call; they are omitted. Rule as the data show it: active = normalized growth mostly below about 0.91 (no sharp cut-off); inconclusive = no clear call, values can overlap the other calls; inactive = mostly above about 0.92. The list shows a part of the results.

Assay: chemical genetic growth profiling, strain panel (AID 1159580);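 also: tested at 20 µM; growth read once vehicle control cultures reached saturation at 30 °C; 1 = growth at the plate median or of vehicle wells; lower values mean less growth of the strain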
Details: growth OD
[1] = S. cerevisiae deletion strains, locus YAL040C, strain CLN3, hits give low values
[2] = S. cerevisiae deletion strains, locus YDR150W, strain NUM1, hits give low values
[3] = S. cerevisiae deletion strains, locus YDR363W, strain ESC2, hits give low values
[4] = S. cerevisiae deletion strains, locus YER002W, strain NOP16, hits give low values
[5] = S. cerevisiae deletion strains, locus YGR078C, strain PAC10, hits give low values
[6] = S. cerevisiae deletion strains, locus YJR075W, strain HOC1, hits give low values
[7] = S. cerevisiae deletion strains, locus YNL128W, strain TEP1, hits give low values
[8] = S. cerevisiae deletion strains, locus YNL175C, strain NOP13, hits give low values
[9] = S. cerevisiae deletion strains, locus YNL197C, strain WHI3, hits give low values
[10] = S. cerevisiae deletion strains, locus YNL224C, strain SQS1, hits give low values
[11] = S. cerevisiae deletion strains, locus YNL322C, strain KRE1, hits give low values
[12] = S. cerevisiae deletion strains, locus YOR083W, strain WHI5 (second series), hits give low values
[13] = S. cerevisiae deletion strains, locus YPL055C, strain LGE1, hits give low values
[14] = S. cerevisiae deletion strains, locus YCL061C, strain MRC1 (second series), hits give low values
[15] = S. cerevisiae deletion strains, locus YMR263W, strain SAP30, hits give low values
[16] = S. cerevisiae deletion strains, locus YMR307W, strain GAS1, hits give low values
[17] = S. cerevisiae deletion strains, locus YNL153C, strain GIM3, hits give low values
[18] = S. cerevisiae deletion strains, locus YPL241C, strain CIN2, hits give low values
[19] = S. cerevisiae deletion strains, locus YBR229C, strain ROT2, hits give low values
[20] = S. cerevisiae deletion strains, locus YDL101C, strain DUN1, hits give low values
[21] = S. cerevisiae deletion strains, locus YHR030C, strain SLT2, hits give low values
[22] = S. cerevisiae deletion strains, locus YLR039C, strain RIC1, hits give low values
[23] = S. cerevisiae deletion strains, locus YAL013W, strain DEP1, hits give low values
[24] = S. cerevisiae deletion strains, locus YCL061C, strain MRC1, hits give low values
[25] = S. cerevisiae deletion strains, locus YEL061C, strain CIN8, hits give low values
[26] = S. cerevisiae deletion strains, locus YHR087W, strain rtc3, hits give low values
[27] = S. cerevisiae deletion strains, locus YJL187C, strain SWE1, hits give low values
[28] = S. cerevisiae deletion strains, locus YJR043C, strain POL32, hits give low values
[29] = S. cerevisiae deletion strains, locus YKL190W, strain CNB1, hits give low values
[30] = S. cerevisiae deletion strains, locus YLR058C, strain SHM2 (second series), hits give low values
[31] = S. cerevisiae deletion strains, locus YLR085C, strain ARP6, hits give low values
[32] = S. cerevisiae deletion strains, locus YLR262C, strain YPT6, hits give low values
[33] = S. cerevisiae deletion strains, locus YML094W, strain GIM5, hits give low values
[34] = S. cerevisiae deletion strains, locus YMR219W, strain ESC1, hits give low values
[35] = S. cerevisiae deletion strains, locus YNL298W, strain CLA4 (second series), hits give low values
[36] = S. cerevisiae deletion strains, locus YNR030W, strain Alg12, hits give low values
[37] = S. cerevisiae deletion strains, locus YPR135W, strain CTF4, hits give low values
[38] = S. cerevisiae strains, strain wild type, hits give low values

Measured: normalized growth

C[N+](C)(C)CC=O
inactive: [1] 0.989 | [2] 1.01 | [3] 0.979 | [4] 0.989 | [5] 1.01 | [6] 0.999 | [7] 0.981 | [8] 1 | [9] 1.04 | [10] 0.993 | [11] 0.994 | [12] 1.06 | [13] 1.03

C/C=C(/C)C(=O)O[C@H]1C(C)=C2[C@H]([C@@H]1OC(=O)CCCCCCC)[C@@](C)(OC(C)=O)C[C@H](OC(=O)CCC)[C@@]1(O)[C@H]2OC(=O)[C@@]1(C)O
inactive: [1] 1 | [14] 0.995 | [2] 1.01 | [3] 1.02 | [4] 1.01 | [5] 0.995 | S. cerevisiae deletion strains, locus YGR229C, strain SMI1, hits give low values 1.05 | [15] 0.995 | [16] 0.968 | [7] 1.03 | [8] 1.02 | [9] 0.984 | [10] 0.988 | [12] 1

CCCCCC(CC(=O)NO)C(=O)NC(C(=O)N1CCCC1CO)C(C)C (stereo not drawn)
inactive: [1] 0.97 | [14] 0.995 | [3] 1.06 | [4] 0.971 | [5] 0.976 | [17] 0.976 | [8] 0.96 | [9] 0.987 | [10] 1.01 | [11] 1.01 | [12] 0.964 | [18] 0.97

COC(=O)C[C@H]1C(C)(C)C(OC(C)=O)[C@]2(O)C=C3C4CC(=O)O[C@@H](c5ccoc5)[C@]4(C)CCC3[C@@]1(C)C2=O (stereo partly drawn)
inactive: S. cerevisiae deletion strains, locus YBR021W, strain FUR4, hits give low values 0.996 | [19] 1 | S. cerevisiae deletion strains, locus YCL029C, strain bik1, hits give low values 1.01 | S. cerevisiae deletion strains, locus YDL035C, strain GPR1, hits give low values 1 | S. cerevisiae deletion strains, locus YDL074C, strain BRE1, hits give low values 1 | [20] 1.01 | S. cerevisiae deletion strains, locus YDL134C, strain PPH21, hits give low values 1.02 | S. cerevisiae deletion strains, locus YDL185W, strain tfp1, hits give low values 1.02 | S. cerevisiae deletion strains, locus YDL192W, strain arf1, hits give low values 1 | S. cerevisiae deletion strains, locus YDR101C, strain arx1, hits give low values 1.01 | S. cerevisiae deletion strains, locus YDR162C, strain NBP2, hits give low values 1.01 | S. cerevisiae deletion strains, locus YDR318W, strain mcm21, hits give low values 1.01 | S. cerevisiae deletion strains, locus YDR388W, hits give low values 1 | S. cerevisiae deletion strains, locus YDR502C, strain sam2, hits give low values 1.02 | S. cerevisiae deletion strains, locus YER110C, hits give low values 1 | S. cerevisiae deletion strains, locus YER155C, strain BEM2, hits give low values 1 | S. cerevisiae deletion strains, locus YER167W, strain BCK2, hits give low values 1.01 | S. cerevisiae deletion strains, locus YGL078C, strain dbp3, hits give low values 1.02 | S. cerevisiae deletion strains, locus YGL086W, strain mad1, hits give low values 1 | S. cerevisiae deletion strains, locus YGL248W, strain PDE1, hits give low values 1 | S. cerevisiae deletion strains, locus YGR135W, strain pre9, hits give low values 1.02 | S. cerevisiae deletion strains, locus YGR252W, strain gcn5, hits give low values 0.975 | [21] 1.01 | S. cerevisiae deletion strains, locus YHR079C, strain IRE1 (second series), hits give low values 1.02 | S. cerevisiae deletion strains, locus YHR094C, strain hxt1, hits give low values 1.01 | S. cerevisiae deletion strains, locus YHR129C, strain ARP1, hits give low values 1 | S. cerevisiae deletion strains, locus YHR200W, strain rpn10, hits give low values 1.01 | S. cerevisiae deletion strains, locus YIL066C, strain RNR3, hits give low values 0.997 | S. cerevisiae deletion strains, locus YIL073C, strain SPO22, hits give low values 1.06 | S. cerevisiae deletion strains, locus YIL125W, strain kgd1, hits give low values 1.01 | S. cerevisiae deletion strains, locus YIR030C, strain dcg1, hits give low values 1 | S. cerevisiae deletion strains, locus YJL095W, strain BCK1, hits give low values 1.03 | S. cerevisiae deletion strains, locus YJL134W, strain LCB3, hits give low values 1 | S. cerevisiae deletion strains, locus YJL168C, strain set2, hits give low values 1.01 | S. cerevisiae deletion strains, locus YJL187C, strain SWE1 (second series), hits give low values 1.02 | S. cerevisiae deletion strains, locus YKL009W, strain mrt4, hits give low values 0.992 | S. cerevisiae deletion strains, locus YKL068W, hits give low values 1.01 | S. cerevisiae deletion strains, locus YKL085W, strain MDH1 (second series), hits give low values 1.01 | S. cerevisiae deletion strains, locus YKL085W, strain MDH1, hits give low values 1.01 | S. cerevisiae deletion strains, locus YKR001C, strain vps1, hits give low values 1.01 | [22] 1.02 | S. cerevisiae deletion strains, locus YLR058C, strain SHM2, hits give low values 1 | S. cerevisiae deletion strains, locus YLR102C, strain apc9, hits give low values 1.01 | S. cerevisiae deletion strains, locus YLR268W, strain sec22, hits give low values 1.01 | S. cerevisiae deletion strains, locus YLR330W, strain CHS5, hits give low values 1.01 | S. cerevisiae deletion strains, locus YLR371W, strain rom2, hits give low values 1.01 | S. cerevisiae deletion strains, locus YLR418C, strain cdc73, hits give low values 1.03 | S. cerevisiae deletion strains, locus YML016C, strain PPZ1, hits give low values 0.999 | S. cerevisiae deletion strains, locus YML032C, strain rad52, hits give low values 1.01 | S. cerevisiae deletion strains, locus YML124C, strain tub3, hits give low values 1.01 | S. cerevisiae deletion strains, locus YMR078C, strain ctf18, hits give low values 1.01 | S. cerevisiae deletion strains, locus YMR223W, strain ubp8, hits give low values 1.01 | [16] 1.04 | S. cerevisiae deletion strains, locus YNL067W, strain RPL9B, hits give low values 1.02 | [17] 1.02 | S. cerevisiae deletion strains, locus YNL233W, strain BNI4, hits give low values 1.02 | S. cerevisiae deletion strains, locus YNL250W, strain rad50, hits give low values 1.01 | S. cerevisiae deletion strains, locus YNL271C, strain bni1, hits give low values 1.01 | S. cerevisiae deletion strains, locus YNL298W, strain CLA4, hits give low values 1 | S. cerevisiae deletion strains, locus YNL307C, strain MCK1, hits give low values 1.01 | S. cerevisiae deletion strains, locus YNR052C, strain pop2, hits give low values 1.01 | S. cerevisiae deletion strains, locus YOL012C, strain htz1 0.877 | S. cerevisiae deletion strains, locus YOL147C, strain pex11, hits give low values 1.01 | S. cerevisiae deletion strains, locus YOR061W, strain CKA2, hits give low values 0.997 | S. cerevisiae deletion strains, locus YOR069W, strain VPS5, hits give low values 1 | S. cerevisiae deletion strains, locus YOR136W, strain idh2, hits give low values 1.02 | S. cerevisiae deletion strains, locus YOR144C, strain elg1, hits give low values 1 | S. cerevisiae deletion strains, locus YOR184W, strain ser1, hits give low values 0.999 | S. cerevisiae deletion strains, locus YOR316C, strain cot1, hits give low values 1.01 | S. cerevisiae deletion strains, locus YPR119W, strain clb2, hits give low values 1.02 | S. cerevisiae deletion strains, locus YPR141C, strain kar3, hits give low values 1.01 | S. cerevisiae deletion strains, locus YPR163C, strain tif3, hits give low values 1.01 | S. cerevisiae deletion strains, locus YPR167C, strain met16, hits give low values 1.01 | S. cerevisiae deletion strains, strain wtn01, hits give low values 0.991

O=S(=O)(c1ccc(Cl)c(Cl)c1)N1CCN(c2ccc(C(F)(F)F)cn2)CC1
inactive: [23] 1 | [19] 1.01 | [24] 1.05 | [20] 1.05 | [2] 1.02 | [25] 0.998 | [5] 1.05 | [21] 1.09 | [26] 1.02 | [27] 1.03 | [28] 1.03 | [6] 1.06 | [29] 1.02 | [22] 1 | [30] 1.02 | [32] 1 | [33] 1.04 | [34] 1.01 | [15] 1.04 | [17] 1.04 | [35] 1.04 | [11] 1.01 | [36] 1.04 | [13] 1.07 | [18] 1.11 | [37] 0.99 | [38] 1.01
active: [31] 1.35 [resistant]

COc1ccccc1N1CCN(S(=O)(=O)c2ccc(C(F)(F)F)cc2)CC1
inactive: [23] 1 | [19] 0.99 | [24] 0.985 | [20] 1.01 | [2] 0.989 | [25] 1.02 | [5] 1 | [21] 1.09 | [26] 1.03 | [27] 0.985 | [28] 0.998 | [6] 0.99 | [29] 0.965 | [22] 0.952 | [30] 0.987 | [31] 0.927 | [32] 0.962 | [33] 0.995 | [34] 0.989 | [15] 0.977 | [16] 1.04 | [17] 1 | [35] 1.01 | [11] 0.99 | [36] 1 | S. cerevisiae deletion strains, locus YOL006C, strain TOP1, hits give low values 1.03 | [13] 0.988 | [18] 0.888 | [37] 0.983 | [38] 0.976

COC(=O)c1csc2c(C(F)(F)F)cc(N3CCN(S(=O)(=O)c4ccc(C)cc4)CC3)nc12
inactive: [23] 1.01 | [19] 1 | [20] 1 | [2] 1.05 | [25] 1.01 | [5] 1.02 | [21] 1.16 | [26] 1 | [27] 1 | [28] 1.04 | [6] 0.999 | [29] 1.01 | [22] 1.01 | [30] 1.01 | [31] 1 | [32] 1.13 | [33] 0.998 | [34] 0.995 | [15] 1.03 | [7] 1 | [35] 1.02 | [11] 1 | [36] 1.03 | [13] 0.993 | [18] 0.986 | [37] 1.11 | [38] 1.01
